# Measurements: the supplement of paper PMC6763611
# Test system: Plasmodium falciparum NF54
# Test: growth inhibition relative to untreated control; higher = more inhibition
# Settings: 72 h
# How it was run: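 Two media were used: minimal RPMI, and minimal RPMI carrying the chorismate end-products folate, pABA, pHBA, tyrosine, phenylalanine and tryptophan at 2.2 μM, 7.3 μM, 7.3 μM, 111 μM and 90 μM for the first five. In these media, P. falciparum NF54 ring stages (1% hematocrit, 1% parasitemia, 100 μL/well) were exposed in dark 96-well half-area plates to a single 5 μM or 1 μM test-compound dose for 72 h at 37 °C. Growth inhibition was then assessed with SYBR Green against untreated wells, subtracting background from uninfected erythrocytes.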
# [1] = 1 µM, MM + chorismate end-products (CM screening medium)
# [2] = 5 µM, MM + chorismate end-products (CM screening medium)
Structure (SMILES),growth inhibition [1] [%],"growth inhibition (1 µM, minimal medium (MM)) [%]",growth inhibition [2] [%],"growth inhibition (5 µM, minimal medium (MM)) [%]"
COc1cccc(-n2nnnc2S(=O)(=O)Cc2ccccc2)c1,13.8,3.94,65.6,< 0
O=C(Nc1cnc2ccccc2c1)c1cccc(-n2cnnn2)c1,94.1,96.4,86.9,87.1
CCCn1nnc(NC(=O)COc2ccc(C3CCCCC3)cc2)n1,6.74,< 0,< 0,< 0
Nc1ccc(C(=O)Nc2ccc(-c3nc4ccccc4o3)cc2)cc1,23.2,18.2,55.7,26.5
Nc1ncnc2c1ncn2[C@@H]1O[C@H](COS(=O)(=O)NC(=O)c2ccccc2O)[C@@H](O)[C@H]1O,32.6,< 0,< 0,< 0
CC(C)C(C(=O)Nc1ccc(S(=O)(=O)N(C)C)cc1)c1ccc(Cl)cc1 (configuration not stated),96.6,94.8,98.6,90.3
Cc1cc(NCCc2ccccc2)nc(NC(=N)Nc2ccc(Cl)cc2)n1,97.8,97.7,86.2,93.7
COc1ccc(-c2cc(NC(=O)c3ccc(F)cc3Cl)ccc2OC)cc1,8.71,13.2,< 0,< 0
C[C@H](C(N)=O)N1CCCC[C@@H]1c1ccc(OCc2cccc(F)c2)cc1,45.1,< 0,14.2,15.9
Cc1nc(-c2ccccn2)nc(NCCc2ccc(S(C)(=O)=O)cc2)c1Cl,32.5,< 0,8.44,< 0
COc1ccccc1CNC(=O)c1cc(C2CC2)nc2c1cnn2C(C)C,82.9,79.8,87.1,91.4
O=C(Nc1ccnc(-c2cccnc2)n1)c1cc(C(F)(F)F)cc(C(F)(F)F)c1,13.6,20.9,93.8,86.6
Cc1ccc2[nH]c(C3CCCNC3)c(-c3ccncc3)c2c1 (configuration not stated),97.7,97.5,> 100,97.4
CCCn1c(CNc2ccccc2O)nc2ccccc21,11.5,22.8,12.5,< 0
Cc1cc(Nc2ccncc2)n2nc(C)c(-c3ccccc3Cl)c2n1,95.7,94.2,94,92.2
C[C@]1(O)C[C@@H](c2nc(-c3ccc4ccc(-c5ccccc5)nc4c3)c3c(N)nccn32)C1,35,34.1,53.2,43.8
CCn1cnc2c(Nc3cc(F)cc(F)c3)nc(C#N)nc21,36.4,< 0,40.3,< 0

Structure (SMILES),growth inhibition [1] [%],"growth inhibition (1 µM, minimal medium (MM)) [%]",growth inhibition [2] [%],"growth inhibition (5 µM, minimal medium (MM)) [%]"
COC(=O)Nc1nc2cc(C(=O)c3ccccc3)ccc2[nH]1,12,< 0,5.63,< 0
CCc1nc2ccc(C(=O)NCc3ccc4c(c3)OCO4)cn2c1N(C)Cc1cccs1,21.4,< 0,< 0,< 0
c1coc(CNc2nc(N3CCCCC3)nc3ccccc23)c1,68.6,35.7,67.2,67.2
COc1ccc2nccc(NC(=O)C3CCN(CCc4ccc(Cl)cc4)CC3)c2n1,33.1,30.5,42.1,42.2
COc1ccc(C2CC(c3cccs3)=NN2C(=O)c2ccco2)cc1OC (configuration not stated),91.4,89.5,91.4,93.4
COc1ccc(S(=O)(=O)Nc2ccc(CN3CCN(C(=O)c4cccc(C#N)c4)CC3)cc2)cc1,0.529,< 0,41.6,13.7
O=C1COCc2ccc(Br)cc2N1Cc1ccc(C(F)(F)F)cc1,56,96.7,> 100,85.1
O=C(OCc1ccccc1)N1CCC(c2cc(-c3ccncc3)c(-c3ccc(F)cc3)[nH]2)CC1,62.4,62.7,98.3,64.2
CCc1ccc(C(NCc2nc(N)nc(N(C)C)n2)C(C)C)cc1 (configuration not stated),9.14,< 0,51.5,9.29
O=C(N[C@H](Cc1ccccc1)C(=O)Nc1ccccc1N1CCOCC1)c1cccs1,6.47,2.12,47.7,27.5
CC(=O)Nc1ccc(NC(=O)c2cc(-c3cc(Cl)ccc3O)n[nH]2)cc1,96.6,95.3,96.3,90.8
Cc1ccc(NC(=O)CC2COc3ccccc3O2)cc1Cl (configuration not stated),23.4,10.6,< 0,< 0
COc1ccc(-c2cnc3ccc(NCc4ccc(S(N)(=O)=O)cc4)nn23)cn1,73.3,77.2,95.9,92.1
CCOc1ccc(-c2nc(CNCCc3ccc(F)cc3)cs2)cc1,2.22,38.5,28.1,27.2
COc1ccc(C2=NN(C3CCCCCC3)C(=O)C2(C)C)cc1OCCCCOc1ccc(-c2nn[nH]n2)cc1,36.5,34.6,47.2,46.8
CCOC(=O)c1cc(-c2csc(Nc3c(C)cc(C)cc3C)n2)on1,12.2,20.5,34.3,< 0
